For twelve compounds, potency estimated from few doses results are on record in publication PMC11062922 (Nature Chemical Biology, 2023).

SMILES strings stand for the structures. Like-named read-outs stand apart in the source and are kept apart here.

What all share (design): species or system human, MV4-11 + K-562 + COLO205 + SK-N-BE2 + OVCAR-8
The test system of one assay is ATM. The settings on record: read-out: apparent Kd, n = 1.
A further assay deals with CAMKK2. Conditions: read-out: apparent Kd, compound concentrations: 100 nM and 1000 nM (sheet 'Samples'), n = 1.
For another assay, the system named is CDK16. Conditions: read-out: apparent Kd, n = 1.
The subject of the next assay is CSNK1D. The settings on record: read-out: apparent Kd, n = 1.
The next assay has as its system MAPK10. Conditions: read-out: apparent Kd, compound concentrations: 100 nM and 1000 nM (sheet 'Samples'), n = 1.
A further assay concerns MAPK9. The settings on record: read-out: apparent Kd, compound concentrations: 100 nM and 1000 nM (sheet 'Samples'), n = 1.
In the next assay the test system is PRKAG2. Conditions: read-out: apparent Kd, n = 1.
A further assay deals with BCR. The settings on record: read-out: apparent Kd, compound concentrations: 100 nM and 1000 nM (sheet 'Samples'), n = 1.
For a further assay, the system named is CHEK1. The settings on record: read-out: apparent Kd; compound concentrations: 100 nM and 1000 nM (sheet 'Samples'), CATDS: 1.9023399407062401E-2; n = 1.
For the next assay, the system named is EPHA4. Conditions: read-out: apparent Kd, compound concentrations: 100 nM and 1000 nM (sheet 'Samples'), n = 1.
The next assay deals with EPHA5. The settings on record: read-out: apparent Kd, compound concentrations: 100 nM and 1000 nM (sheet 'Samples'), n = 1.
The subject of another assay is EPHB2. The settings on record: read-out: apparent Kd, compound concentrations: 100 nM and 1000 nM (sheet 'Samples'), n = 1.
The next assay concerns EPHB4. The settings on record: read-out: apparent Kd, compound concentrations: 100 nM and 1000 nM (sheet 'Samples'), n = 1.
The test system of the next assay is TNK1. Conditions: read-out: apparent Kd, compound concentrations: 100 nM and 1000 nM (sheet 'Samples'), n = 1.
The next assay relates to TNK2. Conditions: read-out: apparent Kd, compound concentrations: 100 nM and 1000 nM (sheet 'Samples'), n = 1.
In a further assay the test system is PRKACB. Conditions: read-out: apparent Kd, n = 1.
Another assay concerns MARK3. Conditions: read-out: apparent Kd, n = 1.
The test system of a further assay is PRKACA. The settings on record: read-out: apparent Kd; compound concentrations:100 nM and 1000 nM (sheet 'Samples'); n = 1.
The next assay has as its system STK4. Conditions: read-out: apparent Kd, n = 1.
The mark [1] stands for this setting: compound concentrations:100 nM and 1000 nM (sheet 'Samples').

Take `COc1cc(Nc2nccc(-c3cnn4ncccc34)n2)cc(OC)c1` [GW801372X]: the potency estimated from few doses in the assay on ATM (compound concentrations: 100 nM and 1000 nM (sheet 'Samples'), CATDS: 3.2681942140962102E-2) is 274 nM; with CAMKK2 (CATDS: 1.8078594286366201E-2), 1750 nM; in the assay with CDK16 (compound concentrations: 100 nM and 1000 nM (sheet 'Samples'), CATDS: 1.6995450779384601E-2), 2320 nM; in the assay with CSNK1D (compound concentrations: 100 nM and 1000 nM (sheet 'Samples'), CATDS: 1.8156615660070499E-2), 1710 nM; in the assay on MAPK10 (CATDS: 2.5530057385415701E-2), 532 nM; in the assay with MAPK9 (CATDS: 1.8501615721313099E-2), 1580 nM.
With `CNc1cc(-c2ccc3c(N)n[nH]c3c2)nc(N)n1` [GSK2224810A], in the assay with PRKAG2 (setting [1]), the potency estimated from few doses is 1090 nM.
`CNCc1ccc(-c2cc(-c3nc(-c4ccc(S(=O)(=O)C(C)C)cc4)cnc3N)on2)cc1` [VE-822]: the potency estimated from few doses with ATM (setting [1]) is 13.5 nM.
Consider `Cc1ccccc1-n1ncc(C(=O)c2ccccc2)c1N` [RO1151248-000], for which the potency estimated from few doses in the assay on ATM (compound concentrations: 100 nM and 1000 nM (sheet 'Samples'), CATDS: 4.4938913040114402E-2) was 302 nM; with BCR (CATDS: 2.0148747001584599E-2) it was 1380 nM; in the assay with CAMKK2 (CATDS: 1.8448697661517601E-2) it was 1790 nM; in the assay with CHEK1, 1630 nM; in the assay on EPHA4 (CATDS: 2.34305639617714E-2), 955 nM; with EPHA5 (CATDS: 2.3755462861685599E-2) it was 926 nM. For the same compound, the potency estimated from few doses with EPHB2 (CATDS: 2.84737750154796E-2) was 640 nM; in the assay with EPHB4 (CATDS: 3.0398268163298901E-2) it was 567 nM; in the assay with TNK1 (CATDS: 3.5283149780083803E-2), 439 nM; in the assay on TNK2 (CATDS: 3.5082928227748202E-2) it was 443 nM.
As for `CCN(CC)Cc1ccc(Nc2nccc(-c3cnn4ncccc34)n2)cc1` [GW780056X], the potency estimated from few doses is 196 nM in the assay with CDK16 (compound concentrations: 100 nM and 1000 nM (sheet 'Samples'), CATDS: 4.3242463436831802E-2); 47.8 nM in the assay with CSNK1D (compound concentrations: 100 nM and 1000 nM (sheet 'Samples'), CATDS: 9.4015783065552402E-2); 371 nM in the assay on MAPK10 (CATDS: 3.1976328377255003E-2).
For the compound `c1ccc(-c2n[nH]cc2Nc2ccnc3ccccc23)nc1` [GW694077X], the potency estimated from few doses is 1390 nM in the assay with CSNK1D (compound concentrations: 100 nM and 1000 nM (sheet 'Samples'), CATDS: 2.5323353021981399E-2); 1900 nM in the assay with MAPK9 (CATDS: 2.3391396830632599E-2).
Turning to `COc1cc[nH]c1/C=C1\C(=O)Nc2ccc([N+](=O)[O-])c(N3CC[C@@H](O)C3)c21` [RO0504985-000], the potency estimated from few doses with CDK16 (compound concentrations: 100 nM and 1000 nM (sheet 'Samples'), CATDS: 3.96360486889639E-2) is 697 nM; in the assay on MAPK10 (CATDS: 3.16649097319332E-2), 1540 nM; with MAPK9 (CATDS: 2.9417077034867501E-2), 2110 nM.
Regarding `Cl.Cn1c(=O)c(Cc2ccccc2F)cc2cnc(NC3CCOCC3)nc21` [RO3305377-001], the potency estimated from few doses with BCR (CATDS: 2.3215110623404499E-2) is 783 nM; with CAMKK2 (CATDS: 1.7496919808973301E-2), 1640 nM; in the assay with EPHA4 (CATDS: 2.0796665862367499E-2), 1010 nM; with EPHA5 (CATDS: 2.9701717682633799E-2), 481 nM; in the assay on EPHB2 (CATDS: 2.7488679205580801E-2), 555 nM; in the assay with EPHB4 (CATDS: 3.5368678995808499E-2), 357 nM. For the same compound, the potency estimated from few doses was 800 nM in the assay with MAPK10 (CATDS: 2.2981904071827101E-2); 529 nM in the assay on MAPK9 (CATDS: 2.8205864879245399E-2); 1370 nM in the assay with PRKACB (compound concentrations: 100 nM and 1000 nM (sheet 'Samples'), CATDS: 1.8562598651845501E-2); 578 nM in the assay on PRKAG2 (compound concentrations: 100 nM and 1000 nM (sheet 'Samples'), CATDS: 2.6904980441579199E-2); 325 nM in the assay on TNK1 (CATDS: 3.75321125845825E-2); 342 nM in the assay on TNK2 (CATDS: 3.6301330504794102E-2).
Regarding `Cc1occc1-c1nc(N)c(OC[C@@H](N)Cc2c[nH]c3ccccc23)cc1-c1cc2c(C)n[nH]c2cn1` [GSK1660450B], the potency estimated from few doses was 452 nM in the assay on CSNK1D (setting [1]); 1250 nM with MARK3 (setting [1]); 8.55 nM in the assay on PRKACA; 18.6 nM with PRKACB (setting [1]); 105 nM in the assay on STK4 (setting [1]).
Take `NS(=O)(=O)c1ccc(N/C=C2\C(=O)Nc3ccc4ncsc4c32)cc1` [GW297361X]: the potency estimated from few doses was 557 nM in the assay on CDK16 (compound concentrations: 100 nM and 1000 nM (sheet 'Samples'), CATDS: 4.8575287587601497E-2); 611 nM with STK4 (compound concentrations: 100 nM and 1000 nM (sheet 'Samples'), CATDS: 4.6410579301478898E-2).
As to `CNc1nccc(-c2ccc3c(N)n[nH]c3c2)n1` [GSK2206003A], the potency estimated from few doses in the assay on MARK3 (compound concentrations: 100 nM and 1000 nM (sheet 'Samples'), CATDS: 5.1673366030294897E-2) is 1410 nM.
On to `NS(=O)(=O)c1ccc(N/N=C2\C(=O)Nc3ccc(-c4cnco4)cc32)cc1` [GW276655_KCGS], for which, in the assay with CDK16 (setting [1]), the potency estimated from few doses was 1880 nM.
